The results in this text go back to ChEMBL document CHEMBL3988442, “University of Dundee, Small-Polar-MMV Screening Library” (2021).

Design in all cases: scale not given: direction of the effect not stated beside the values
The target in assay [1] is Protein translocase subunit SecA (Escherichia coli (strain K12)) (UniProt P10408). The assay can be described thus: Assay to Identify E. coli SecA ATPase Inhibitors. In kind it is functional. Conditions: 30 µM.
In assay [2] the target is T1, Ubiquitin-activating enzyme e1, putative (Leishmania donovani (strain BPK282A1)) (UniProt E9BSI1).
T1 sequence (whole entry): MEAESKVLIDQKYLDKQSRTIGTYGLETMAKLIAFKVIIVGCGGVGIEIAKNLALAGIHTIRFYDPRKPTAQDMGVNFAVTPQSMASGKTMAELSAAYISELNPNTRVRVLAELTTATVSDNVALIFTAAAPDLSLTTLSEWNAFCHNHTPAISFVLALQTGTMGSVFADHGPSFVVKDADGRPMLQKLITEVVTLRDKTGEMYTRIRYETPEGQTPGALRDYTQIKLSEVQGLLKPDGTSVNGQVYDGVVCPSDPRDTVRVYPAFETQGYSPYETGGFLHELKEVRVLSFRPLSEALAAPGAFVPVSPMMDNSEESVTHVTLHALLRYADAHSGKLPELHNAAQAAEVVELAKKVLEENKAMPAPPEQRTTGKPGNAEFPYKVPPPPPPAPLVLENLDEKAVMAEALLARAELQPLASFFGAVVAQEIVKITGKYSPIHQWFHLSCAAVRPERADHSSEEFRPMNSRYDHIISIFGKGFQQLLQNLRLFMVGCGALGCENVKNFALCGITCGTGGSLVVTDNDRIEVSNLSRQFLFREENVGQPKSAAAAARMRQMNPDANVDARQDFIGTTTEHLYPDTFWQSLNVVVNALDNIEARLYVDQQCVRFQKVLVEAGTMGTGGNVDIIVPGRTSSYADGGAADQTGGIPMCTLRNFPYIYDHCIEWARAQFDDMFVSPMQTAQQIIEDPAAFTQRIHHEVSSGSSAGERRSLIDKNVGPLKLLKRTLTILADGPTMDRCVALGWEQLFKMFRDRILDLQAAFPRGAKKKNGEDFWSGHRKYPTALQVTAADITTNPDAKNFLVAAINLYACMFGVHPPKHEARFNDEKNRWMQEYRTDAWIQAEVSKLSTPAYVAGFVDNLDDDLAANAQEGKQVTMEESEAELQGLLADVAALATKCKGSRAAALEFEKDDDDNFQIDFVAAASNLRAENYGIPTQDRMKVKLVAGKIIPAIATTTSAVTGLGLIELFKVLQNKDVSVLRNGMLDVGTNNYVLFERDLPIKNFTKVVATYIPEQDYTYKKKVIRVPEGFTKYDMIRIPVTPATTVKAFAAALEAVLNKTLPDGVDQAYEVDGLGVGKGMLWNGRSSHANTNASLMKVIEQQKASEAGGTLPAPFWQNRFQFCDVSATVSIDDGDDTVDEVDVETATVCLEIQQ
The assay can be described thus: Leishmania donovani Ubiquitin Activating Enzyme (LdE1). The assay is classed as functional. Conditions: 30 µM.

In assay [3] the target is AMP-activated protein kinase, AMPK (Homo sapiens) (UniProt P54646+O43741+P54619+Q9UGJ0+Q9Y478+Q13131+Q9UGI9). The assay can be described thus: AMP-dependent Kinase enzyme assay. An in vitro enzyme assay that detects ADP turnover that is directly proportional to AMPK activity. This uses naive AMPK that is activated during the assay with MK-8722. In kind it is functional. Conditions: 30 µM.

Assay [4] has as its target Sialic acid-binding Ig-like lectin 9 (Homo sapiens) (UniProt Q9Y336). The assay can be described thus: Hs-Siglec9 ALPHAscreen SOP 20170721. Conditions: 10 µM.
Another assay concerns Trypanosoma cruzi. The assay can be described thus: Trypanosoma cruzi phosphomannomutase and mannose-1-phosphate guanylyltransferase assay. Conditions: 10 µM. In kind it is functional.
For assay [5], the target named is T2, Arginase-2, mitochondrial (Homo sapiens) (UniProt P78540).
T2 sequence (whole entry): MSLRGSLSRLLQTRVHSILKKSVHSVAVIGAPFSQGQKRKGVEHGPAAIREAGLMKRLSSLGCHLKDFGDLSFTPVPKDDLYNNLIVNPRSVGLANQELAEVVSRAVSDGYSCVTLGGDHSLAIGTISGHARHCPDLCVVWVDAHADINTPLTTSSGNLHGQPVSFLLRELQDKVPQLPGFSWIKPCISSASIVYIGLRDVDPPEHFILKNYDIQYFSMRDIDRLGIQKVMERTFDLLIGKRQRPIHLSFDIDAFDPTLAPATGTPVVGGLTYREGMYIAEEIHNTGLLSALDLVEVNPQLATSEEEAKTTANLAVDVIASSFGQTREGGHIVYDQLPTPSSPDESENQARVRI
The assay can be described thus: in vitro enzyme assay to detect the production of urea directly proportional to the activity of Arginase II. Also: in the data most compounds retested in dose-response had high values. The assay is classed as functional. Conditions: 33.3 µM.

Assay [6] has as its target T3, Proteasome subunit beta (Trypanosoma cruzi) (UniProt O96673).
T3 sequence (whole entry): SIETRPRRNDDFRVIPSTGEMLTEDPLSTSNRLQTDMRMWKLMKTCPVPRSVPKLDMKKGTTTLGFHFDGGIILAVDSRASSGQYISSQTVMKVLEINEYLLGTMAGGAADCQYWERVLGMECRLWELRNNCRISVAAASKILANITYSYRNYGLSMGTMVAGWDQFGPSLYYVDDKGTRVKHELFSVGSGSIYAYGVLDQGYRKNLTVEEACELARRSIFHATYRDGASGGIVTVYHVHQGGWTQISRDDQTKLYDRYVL
The assay can be described thus: Trypanosoma cruzi proteasome chymotrypsin-like activity (TcProtChymo) assay. Also: in the data most compounds retested in dose-response had high values. In kind it is functional. Conditions: 9.37 µM.

The species named for another assay is Homo sapiens. The assay can be described thus: To identify inhibition of the IFN signalling (Jak-Stat) pathway via expression of an eGFP reporter gene under the control of an IFN-stimulated response element (ISRE) containing MxA promoter. The assay is classed as functional. Conditions: 30 µM.
The target in assay [7] is T4, Tyrosyl-tRNA synthetase, putative (Trypanosoma cruzi (strain CL Brener)) (UniProt Q4DSP6).
T4 sequence (whole entry): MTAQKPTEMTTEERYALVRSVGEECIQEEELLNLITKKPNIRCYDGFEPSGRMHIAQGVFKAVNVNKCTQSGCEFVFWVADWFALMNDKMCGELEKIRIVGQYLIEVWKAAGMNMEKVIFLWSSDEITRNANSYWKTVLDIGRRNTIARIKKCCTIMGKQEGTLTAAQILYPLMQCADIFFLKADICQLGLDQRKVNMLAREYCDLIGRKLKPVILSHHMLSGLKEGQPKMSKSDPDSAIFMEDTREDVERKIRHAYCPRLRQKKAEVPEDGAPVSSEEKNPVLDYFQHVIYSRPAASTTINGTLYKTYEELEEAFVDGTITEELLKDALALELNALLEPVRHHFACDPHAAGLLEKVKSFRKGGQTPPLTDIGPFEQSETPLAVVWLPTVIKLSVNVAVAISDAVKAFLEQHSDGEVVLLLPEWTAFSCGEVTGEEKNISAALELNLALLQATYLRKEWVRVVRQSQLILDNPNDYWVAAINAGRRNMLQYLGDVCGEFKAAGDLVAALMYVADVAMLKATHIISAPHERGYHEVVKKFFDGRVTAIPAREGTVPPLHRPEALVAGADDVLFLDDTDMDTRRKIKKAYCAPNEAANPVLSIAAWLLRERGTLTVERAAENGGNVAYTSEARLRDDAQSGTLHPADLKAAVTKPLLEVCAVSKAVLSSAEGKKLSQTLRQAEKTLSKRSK
The assay can be described thus: Trypanosoma cruzi tyrosyl tRNA synthetase (TcYRS) _High Tyrosine SOP. Also: in the data most compounds retested in dose-response had high values. Conditions: 30 µM. The assay is classed as functional.

Assay [8] has as its target T4, Tyrosyl-tRNA synthetase, putative (Trypanosoma cruzi (strain CL Brener)). The assay can be described thus: Trypanosoma cruzi tyrosyl tRNA synthetase (TcYRS) SOP. Conditions: 30 µM. The assay is classed as functional.
Assay [9] deals with Chromo domain-containing protein 1 (Saccharomyces cerevisiae (strain ATCC 204508 / S288c) (Baker's yeast)) (UniProt P32657). The assay can be described thus: ScCHD-1 Enzyme Inhibition Assay. Also: in the data most compounds retested in dose-response had high values. The assay is classed as functional. Conditions: 30 µM.

Each structure is given as a SMILES string. For some assays here: Results with a measured potency or affinity are listed apart.

Sequence of Chromo domain-containing protein 1 (Saccharomyces cerevisiae (strain ATCC 204508 / S288c) (Baker's yeast)) (P32657 whole entry, the tested form may be a part): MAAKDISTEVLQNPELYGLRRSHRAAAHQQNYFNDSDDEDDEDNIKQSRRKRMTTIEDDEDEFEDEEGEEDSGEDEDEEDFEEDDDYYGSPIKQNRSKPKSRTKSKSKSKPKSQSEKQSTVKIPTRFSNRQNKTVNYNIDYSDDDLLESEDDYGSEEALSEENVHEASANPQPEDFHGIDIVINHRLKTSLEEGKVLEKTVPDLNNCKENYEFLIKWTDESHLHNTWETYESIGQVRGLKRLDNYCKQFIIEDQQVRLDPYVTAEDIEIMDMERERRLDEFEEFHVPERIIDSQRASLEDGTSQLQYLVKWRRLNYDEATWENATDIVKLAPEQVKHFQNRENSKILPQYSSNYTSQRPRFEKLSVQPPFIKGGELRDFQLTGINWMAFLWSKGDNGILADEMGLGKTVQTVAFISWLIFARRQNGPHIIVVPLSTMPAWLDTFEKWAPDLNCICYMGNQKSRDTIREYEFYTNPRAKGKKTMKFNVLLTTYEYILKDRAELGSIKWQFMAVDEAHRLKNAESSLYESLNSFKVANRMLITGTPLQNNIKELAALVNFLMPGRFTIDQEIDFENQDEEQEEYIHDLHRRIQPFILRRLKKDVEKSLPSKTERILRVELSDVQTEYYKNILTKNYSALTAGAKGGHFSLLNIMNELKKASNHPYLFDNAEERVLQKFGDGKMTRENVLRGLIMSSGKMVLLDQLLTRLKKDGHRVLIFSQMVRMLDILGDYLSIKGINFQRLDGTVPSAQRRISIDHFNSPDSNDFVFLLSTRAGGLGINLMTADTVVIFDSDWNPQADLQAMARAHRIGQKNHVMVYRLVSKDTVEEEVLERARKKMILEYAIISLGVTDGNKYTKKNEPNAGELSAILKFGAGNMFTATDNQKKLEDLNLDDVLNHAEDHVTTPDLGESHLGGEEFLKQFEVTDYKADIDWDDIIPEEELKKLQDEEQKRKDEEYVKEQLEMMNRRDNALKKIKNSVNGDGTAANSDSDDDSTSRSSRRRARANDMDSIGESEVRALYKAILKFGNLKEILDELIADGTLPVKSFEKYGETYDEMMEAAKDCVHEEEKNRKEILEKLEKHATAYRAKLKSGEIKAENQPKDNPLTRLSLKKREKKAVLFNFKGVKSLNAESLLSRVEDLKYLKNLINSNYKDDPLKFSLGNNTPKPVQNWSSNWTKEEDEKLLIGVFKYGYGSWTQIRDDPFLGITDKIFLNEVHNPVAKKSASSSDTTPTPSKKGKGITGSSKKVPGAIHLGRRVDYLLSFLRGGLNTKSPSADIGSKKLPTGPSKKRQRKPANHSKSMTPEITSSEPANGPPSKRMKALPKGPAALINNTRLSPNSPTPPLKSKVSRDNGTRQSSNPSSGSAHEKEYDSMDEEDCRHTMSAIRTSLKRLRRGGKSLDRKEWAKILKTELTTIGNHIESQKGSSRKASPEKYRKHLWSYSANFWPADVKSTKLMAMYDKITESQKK
Sequence of Sialic acid-binding Ig-like lectin 9 (Homo sapiens) (Q9Y336 whole entry): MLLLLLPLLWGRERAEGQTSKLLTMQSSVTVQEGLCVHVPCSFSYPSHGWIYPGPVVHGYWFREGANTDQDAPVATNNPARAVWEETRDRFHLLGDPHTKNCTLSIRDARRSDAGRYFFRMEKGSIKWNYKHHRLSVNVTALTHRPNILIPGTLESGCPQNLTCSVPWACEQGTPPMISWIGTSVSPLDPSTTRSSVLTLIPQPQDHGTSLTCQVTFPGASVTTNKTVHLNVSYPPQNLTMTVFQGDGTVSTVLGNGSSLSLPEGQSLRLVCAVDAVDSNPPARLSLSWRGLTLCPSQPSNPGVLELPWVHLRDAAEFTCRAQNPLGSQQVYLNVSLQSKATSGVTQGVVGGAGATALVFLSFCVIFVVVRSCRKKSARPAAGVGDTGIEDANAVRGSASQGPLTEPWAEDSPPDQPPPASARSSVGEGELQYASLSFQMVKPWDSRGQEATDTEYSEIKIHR
Sequence of Protein translocase subunit SecA (Escherichia coli (strain K12)) (P10408 whole entry): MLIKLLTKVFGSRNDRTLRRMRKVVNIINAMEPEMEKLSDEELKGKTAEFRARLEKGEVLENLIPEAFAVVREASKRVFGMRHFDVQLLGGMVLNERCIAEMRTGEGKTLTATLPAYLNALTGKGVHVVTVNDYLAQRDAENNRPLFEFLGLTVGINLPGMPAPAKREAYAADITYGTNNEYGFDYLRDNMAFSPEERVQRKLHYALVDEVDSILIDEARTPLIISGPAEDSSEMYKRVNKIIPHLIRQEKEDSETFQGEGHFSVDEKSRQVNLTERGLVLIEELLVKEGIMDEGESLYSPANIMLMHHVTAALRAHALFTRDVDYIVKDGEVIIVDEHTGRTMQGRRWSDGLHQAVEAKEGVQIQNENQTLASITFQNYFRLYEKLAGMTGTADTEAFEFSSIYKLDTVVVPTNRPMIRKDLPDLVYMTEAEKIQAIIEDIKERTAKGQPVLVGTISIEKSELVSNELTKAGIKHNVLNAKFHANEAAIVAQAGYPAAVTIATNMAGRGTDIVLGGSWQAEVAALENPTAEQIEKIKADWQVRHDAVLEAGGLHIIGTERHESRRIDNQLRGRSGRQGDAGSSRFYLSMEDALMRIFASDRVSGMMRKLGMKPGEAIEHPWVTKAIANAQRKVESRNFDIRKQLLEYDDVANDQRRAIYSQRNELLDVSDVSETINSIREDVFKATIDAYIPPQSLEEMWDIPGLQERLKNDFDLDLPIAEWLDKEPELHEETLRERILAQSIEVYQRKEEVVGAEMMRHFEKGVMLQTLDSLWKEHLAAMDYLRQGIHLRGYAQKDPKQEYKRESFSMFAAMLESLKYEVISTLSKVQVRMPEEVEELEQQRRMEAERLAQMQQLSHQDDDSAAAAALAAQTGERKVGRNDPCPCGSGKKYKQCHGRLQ

For `O=C(NCCNc1ncccn1)C1CCN(c2ncccn2)CC1`, the Percent Effect is -4.14% in assay [1]; 10.8% in assay [2]; -3.16% in assay [3]; 5.87% in assay [4]; 7.71% with Trypanosoma cruzi; -4.62% in assay [5]. For the same compound, the Percent Effect in [6] is 5.57%; in the assay filed under Homo sapiens, 26.3%; in assay [7], -10.9%; in assay [8] it was 13.4%; in [9], 1.05%.
Consider `CNC(=O)[C@@]12CCC3(CCN(S(C)(=O)=O)CC3)[C@@H]1CN(S(C)(=O)=O)C2`, for which the Percent Effect in assay [1] is -2.26%; in assay [2] it was 13.5%; in assay [3], -10.4%; in assay [4], 2.21%; with Trypanosoma cruzi, -3.81%; in assay [5], 0.248%. Also, the Percent Effect is 6.78% in [6]; 9.73% in the assay filed under Homo sapiens; 1.07% in assay [7]; 11.1% in assay [8]; 1.21% in [9].
Regarding `CCCn1nc2c(cc1=O)CN(Cc1cc(C)on1)CC2`, the Percent Effect in [1] is -5.31%; in assay [2] it was -2.7%; in [3] it was -46.3%; in assay [4], 0.285%; in the assay on Trypanosoma cruzi, -1.76%; in assay [5] it was 7.08%. In addition, the Percent Effect in [6] was 17.8%; in the assay listed under Homo sapiens, 9.88%; in [7], 6.93%; in assay [8], 6.1%; in [9], -7.36%.
Consider `O=C(CN1CCOC(Cn2cccn2)C1)Nc1nccs1` (stereo not given), for which the Percent Effect in assay [1] was -3.64%; in [2] it was 21.6%; in assay [3] it was -3.52%; in assay [4], 14.3%; in the assay with Trypanosoma cruzi, 6.22%; in assay [5], -1.29%. The Percent Effect was 8.8% in [6]; 7.16% in the assay filed under Homo sapiens; 5.94% in [7]; 25.6% in [8]; -6.75% in assay [9].
Take `Cc1cc(CNCc2c(C)nn(C)c2N2CCOCC2)no1`: the Percent Effect in assay [1] was -3.31%; in assay [2], 10.5%; in [3] it was -9.93%; in assay [4] it was 7.93%; in the assay on Trypanosoma cruzi it was 7.14%; in assay [5] it was 3.06%. Moreover, the Percent Effect is 3.68% in assay [6]; -11.7% in the assay filed under Homo sapiens; 3.43% in assay [7]; 19.5% in assay [8]; -11% in assay [9].
Consider `Cc1csc(N2CCN(C(=O)CCNc3ncccn3)CC2)n1`, for which the Percent Effect is -4.07% in [1]; 16.2% in assay [2]; -2.35% in assay [3]; -1.96% in assay [4]; 1.42% with Trypanosoma cruzi; -6.41% in assay [5]. Further, the Percent Effect in assay [6] is 5.04%; in the assay listed under Homo sapiens, 14.1%; in assay [7], -61.6%; in [8] it was 16.1%; in [9] it was -9.84%.
Turning to `Cc1nc(NC2CCCC2)cc(C2CCN2C(=O)c2cccnc2)n1` (stereo not given), the Percent Effect in [1] was -4.83%; in [2], 23%; in assay [3], 7.33%; in assay [4] it was 1.33%; in the assay with Trypanosoma cruzi, 4.54%; in assay [5] it was -3.48%. Moreover, the Percent Effect in assay [6] is 10.8%; in the assay listed under Homo sapiens, 12.2%; in assay [7] it was 6.45%; in [8] it was 14.3%; in assay [9], -16%.
Consider `Cn1cnnc1C1CCCN(C(=O)c2ccc3c(c2)OCCCO3)C1` (stereo not given), for which the Percent Effect in [1] is -6.73%; in assay [2] it was 18.2%; in assay [3] it was -5.65%; in assay [4], -3.72%; in the assay on Trypanosoma cruzi it was 3.04%; in assay [5], 0.21%. The Percent Effect was 15.3% in [6]; -4.88% in the assay listed under Homo sapiens; 4.76% in assay [7]; 23.5% in assay [8]; -15.9% in [9].
In the case of `CCc1ncncc1C(=O)N1CCOC(c2nc(C)n[nH]2)C1` (stereo not given), the Percent Effect is -9.48% in [1]; -1.27% in [2]; 7.38% in assay [3]; 5.45% in assay [4]; -2.56% in the assay with Trypanosoma cruzi; 2.8% in assay [5]. Also, the Percent Effect in assay [6] was found to be 5.32%; in the assay listed under Homo sapiens, 1.37%; in assay [7], 1.04%; in assay [8], 10.1%; in assay [9] it was 1.96%.
`COc1ccc(CCN2CCc3c(nc(C4CC4)n3C)C2)cc1`: the Percent Effect was -2.18% in [1]; 18.2% in assay [2]; -12.2% in [3]; -0.11% in assay [4]; -3.18% in the assay with Trypanosoma cruzi; 0.356% in assay [5]. For the same compound, the Percent Effect is 9.12% in [6]; 18.2% in the assay listed under Homo sapiens; 6.8% in [7]; 2.44% in [8]; -7.4% in [9].
